Reference: the supplement of paper PMC10849652
Targets with a hit are over-represented here; the source holds about 8,800 in all. About 0.5% of all pairs of compound and target were hits. Unmarked numbers belong to inactive results.

Experiments:
Experiment in all cases: log2 fold change, soluble protein after heating vs DMSO (PISA); higher = thermal stabilisation; K562 lysate, 10 uM; active = over 0.2 and 3.5 SD of the protein, either way, in both replicates (recomputed)
lapatinib = compound: CS(=O)(=O)CCNCc1ccc(-c2ccc3ncnc(Nc4ccc(OCc5cccc(F)c5)c(Cl)c4)c3c2)o1 [lapatinib]
How it was run: (§1)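 Values give the log-two fold change in thermal stability against solvent controls, from duplicates. Crude K562 extract at 1 mg/mL protein, made by dounce homogenisation in PBS pH 7.4 with 1 mM MgCl2, was treated with 10 μM compound for 30 min. After 3 min heating across 48°C-58°C, aliquots were pooled, adjusted to 0.5% NP-40 at 4°C and centrifuged at 21,000xg for 90 min. The supernatant was measured by TMTpro 16plex LC-MS/MS with channel sums equalised.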

pictilisib = compound: CS(=O)(=O)N1CCN(Cc2cc3nc(-c4cccc5[nH]ncc45)nc(N4CCOCC4)c3s2)CC1 [pictilisib]
How it was run: as §1

crizotinib = compound: C[C@@H](Oc1cc(-c2cnn(C3CCNCC3)c2)cnc1N)c1c(Cl)ccc(F)c1Cl [crizotinib]
How it was run: as §1

[1] = compound: C[C@H](C1=CC=C(C=C1)C(=O)NC2=C3C=CNC3=NC=C2)N
How it was run: as §1

duvelisib = compound: C[C@H](Nc1ncnc2nc[nH]c12)c1cc2cccc(Cl)c2c(=O)n1-c1ccccc1 [duvelisib]
How it was run: as §1

gandotinib = compound: Cc1cc(Nc2cc(CN3CCOCC3)c3nc(C)c(Cc4ccc(Cl)cc4F)n3n2)n[nH]1 [gandotinib]
How it was run: as §1

tozasertib = compound: Cc1cc(Nc2cc(N3CCN(C)CC3)nc(Sc3ccc(NC(=O)C4CC4)cc3)n2)n[nH]1 [tozasertib]
How it was run: as §1

doramapimod = compound: Cc1ccc(-n2nc(C(C)(C)C)cc2NC(=O)Nc2ccc(OCCN3CCOCC3)c3ccccc23)cc1 [doramapimod]
How it was run: as §1

bafetinib = compound: Cc1ccc(NC(=O)c2ccc(CN3CC[C@H](N(C)C)C3)c(C(F)(F)F)c2)cc1Nc1nccc(-c2cncnc2)n1 [bafetinib]
How it was run: as §1

[2] = compound: Cc1cccc(CC(=O)N2CCc3c2ccc(-c2cn(C)c4ncnc(N)c24)c3F)n1
How it was run: as §1

Chain of UniProt P52732 (P52732 whole entry, looked up): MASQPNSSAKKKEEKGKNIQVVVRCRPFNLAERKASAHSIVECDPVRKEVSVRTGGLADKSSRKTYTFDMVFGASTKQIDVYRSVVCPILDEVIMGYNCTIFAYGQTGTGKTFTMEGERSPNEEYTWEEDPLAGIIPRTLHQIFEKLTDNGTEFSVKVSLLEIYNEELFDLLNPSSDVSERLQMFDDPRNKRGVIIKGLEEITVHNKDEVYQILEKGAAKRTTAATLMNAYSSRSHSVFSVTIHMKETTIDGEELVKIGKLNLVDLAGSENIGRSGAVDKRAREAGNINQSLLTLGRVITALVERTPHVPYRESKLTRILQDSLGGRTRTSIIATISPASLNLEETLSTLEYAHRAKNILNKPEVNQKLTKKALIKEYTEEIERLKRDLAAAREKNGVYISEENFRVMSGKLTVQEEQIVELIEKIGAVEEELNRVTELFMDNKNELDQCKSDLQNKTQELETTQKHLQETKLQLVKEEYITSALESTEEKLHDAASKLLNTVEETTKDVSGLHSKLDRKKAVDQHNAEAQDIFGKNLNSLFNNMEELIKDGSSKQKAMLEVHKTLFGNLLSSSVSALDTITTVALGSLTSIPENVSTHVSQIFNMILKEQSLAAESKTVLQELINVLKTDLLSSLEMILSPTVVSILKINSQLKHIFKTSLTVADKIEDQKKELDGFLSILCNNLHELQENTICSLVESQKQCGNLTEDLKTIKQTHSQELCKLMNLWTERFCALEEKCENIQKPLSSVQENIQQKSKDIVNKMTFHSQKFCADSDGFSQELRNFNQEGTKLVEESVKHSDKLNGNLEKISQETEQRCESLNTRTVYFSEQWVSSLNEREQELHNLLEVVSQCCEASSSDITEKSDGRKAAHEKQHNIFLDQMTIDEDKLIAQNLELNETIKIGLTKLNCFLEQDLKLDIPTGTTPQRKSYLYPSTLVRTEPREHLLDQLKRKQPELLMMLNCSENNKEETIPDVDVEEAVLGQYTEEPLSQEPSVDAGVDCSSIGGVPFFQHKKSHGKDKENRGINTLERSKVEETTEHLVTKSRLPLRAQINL
Chain of UniProt Q96II8 (Q96II8 whole entry, looked up): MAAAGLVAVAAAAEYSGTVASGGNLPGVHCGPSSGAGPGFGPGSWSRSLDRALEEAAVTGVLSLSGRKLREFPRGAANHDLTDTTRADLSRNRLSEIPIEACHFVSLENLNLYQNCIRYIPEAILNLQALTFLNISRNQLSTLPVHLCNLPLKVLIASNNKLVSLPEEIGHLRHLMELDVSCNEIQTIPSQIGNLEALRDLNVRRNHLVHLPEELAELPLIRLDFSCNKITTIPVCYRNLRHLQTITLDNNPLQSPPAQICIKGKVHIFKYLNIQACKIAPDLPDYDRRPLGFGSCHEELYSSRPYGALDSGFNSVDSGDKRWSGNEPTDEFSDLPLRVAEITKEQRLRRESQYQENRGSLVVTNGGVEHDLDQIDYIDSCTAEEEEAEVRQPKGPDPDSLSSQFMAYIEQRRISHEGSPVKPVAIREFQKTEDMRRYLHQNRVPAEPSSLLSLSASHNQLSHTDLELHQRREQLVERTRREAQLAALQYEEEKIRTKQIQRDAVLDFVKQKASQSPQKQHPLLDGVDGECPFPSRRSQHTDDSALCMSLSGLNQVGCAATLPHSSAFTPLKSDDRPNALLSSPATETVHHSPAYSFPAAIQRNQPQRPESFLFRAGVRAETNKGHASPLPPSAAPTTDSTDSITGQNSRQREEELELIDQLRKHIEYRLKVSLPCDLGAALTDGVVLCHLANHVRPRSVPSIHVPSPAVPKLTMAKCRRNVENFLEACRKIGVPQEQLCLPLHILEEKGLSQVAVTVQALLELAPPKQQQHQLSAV
Chain of UniProt Q00013 (Q00013 whole entry, looked up): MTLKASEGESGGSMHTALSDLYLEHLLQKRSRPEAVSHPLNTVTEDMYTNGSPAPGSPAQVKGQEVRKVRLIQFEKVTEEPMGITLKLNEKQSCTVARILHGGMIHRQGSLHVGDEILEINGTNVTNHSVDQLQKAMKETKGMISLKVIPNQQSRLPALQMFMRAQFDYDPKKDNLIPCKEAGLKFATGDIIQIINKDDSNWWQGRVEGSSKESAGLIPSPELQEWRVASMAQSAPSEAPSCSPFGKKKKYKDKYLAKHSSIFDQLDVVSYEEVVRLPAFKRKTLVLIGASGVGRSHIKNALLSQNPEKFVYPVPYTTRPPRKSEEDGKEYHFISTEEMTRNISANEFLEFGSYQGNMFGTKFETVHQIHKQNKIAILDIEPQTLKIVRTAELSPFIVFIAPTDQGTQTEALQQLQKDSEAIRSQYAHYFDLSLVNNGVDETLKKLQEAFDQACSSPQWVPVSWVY
Chain of UniProt O95239 (O95239 whole entry, looked up): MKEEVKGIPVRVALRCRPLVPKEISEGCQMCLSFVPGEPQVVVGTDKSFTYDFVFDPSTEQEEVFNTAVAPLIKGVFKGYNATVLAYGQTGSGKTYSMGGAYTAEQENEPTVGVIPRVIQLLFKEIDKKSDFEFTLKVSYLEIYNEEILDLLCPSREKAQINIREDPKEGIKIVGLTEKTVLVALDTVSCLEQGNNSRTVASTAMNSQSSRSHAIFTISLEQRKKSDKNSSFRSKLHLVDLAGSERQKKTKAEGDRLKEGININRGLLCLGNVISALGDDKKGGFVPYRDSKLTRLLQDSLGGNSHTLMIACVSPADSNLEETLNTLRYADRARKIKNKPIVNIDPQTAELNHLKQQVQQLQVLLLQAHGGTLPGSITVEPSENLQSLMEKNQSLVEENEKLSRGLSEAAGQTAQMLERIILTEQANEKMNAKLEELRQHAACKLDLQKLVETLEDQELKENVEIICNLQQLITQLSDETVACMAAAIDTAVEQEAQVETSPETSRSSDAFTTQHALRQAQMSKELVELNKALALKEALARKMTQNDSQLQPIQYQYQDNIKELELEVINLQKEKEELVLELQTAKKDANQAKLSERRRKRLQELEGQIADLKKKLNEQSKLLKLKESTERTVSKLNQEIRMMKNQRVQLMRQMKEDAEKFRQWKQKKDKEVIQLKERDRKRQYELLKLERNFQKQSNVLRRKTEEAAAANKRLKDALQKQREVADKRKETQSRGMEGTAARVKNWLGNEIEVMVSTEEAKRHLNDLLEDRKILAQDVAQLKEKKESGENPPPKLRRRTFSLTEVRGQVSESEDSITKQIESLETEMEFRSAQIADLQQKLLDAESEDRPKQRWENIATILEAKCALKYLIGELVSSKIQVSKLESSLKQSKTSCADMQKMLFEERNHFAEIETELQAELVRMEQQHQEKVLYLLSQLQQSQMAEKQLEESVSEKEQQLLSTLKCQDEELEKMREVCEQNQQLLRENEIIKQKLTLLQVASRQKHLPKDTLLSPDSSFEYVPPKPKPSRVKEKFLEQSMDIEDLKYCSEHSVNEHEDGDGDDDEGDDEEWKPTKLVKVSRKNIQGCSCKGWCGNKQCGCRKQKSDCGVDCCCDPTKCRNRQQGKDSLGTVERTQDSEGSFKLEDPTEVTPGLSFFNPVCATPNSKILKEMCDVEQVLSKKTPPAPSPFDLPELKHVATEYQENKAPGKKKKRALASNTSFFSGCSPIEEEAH
Chain of UniProt Q14693 (Q14693 whole entry, looked up): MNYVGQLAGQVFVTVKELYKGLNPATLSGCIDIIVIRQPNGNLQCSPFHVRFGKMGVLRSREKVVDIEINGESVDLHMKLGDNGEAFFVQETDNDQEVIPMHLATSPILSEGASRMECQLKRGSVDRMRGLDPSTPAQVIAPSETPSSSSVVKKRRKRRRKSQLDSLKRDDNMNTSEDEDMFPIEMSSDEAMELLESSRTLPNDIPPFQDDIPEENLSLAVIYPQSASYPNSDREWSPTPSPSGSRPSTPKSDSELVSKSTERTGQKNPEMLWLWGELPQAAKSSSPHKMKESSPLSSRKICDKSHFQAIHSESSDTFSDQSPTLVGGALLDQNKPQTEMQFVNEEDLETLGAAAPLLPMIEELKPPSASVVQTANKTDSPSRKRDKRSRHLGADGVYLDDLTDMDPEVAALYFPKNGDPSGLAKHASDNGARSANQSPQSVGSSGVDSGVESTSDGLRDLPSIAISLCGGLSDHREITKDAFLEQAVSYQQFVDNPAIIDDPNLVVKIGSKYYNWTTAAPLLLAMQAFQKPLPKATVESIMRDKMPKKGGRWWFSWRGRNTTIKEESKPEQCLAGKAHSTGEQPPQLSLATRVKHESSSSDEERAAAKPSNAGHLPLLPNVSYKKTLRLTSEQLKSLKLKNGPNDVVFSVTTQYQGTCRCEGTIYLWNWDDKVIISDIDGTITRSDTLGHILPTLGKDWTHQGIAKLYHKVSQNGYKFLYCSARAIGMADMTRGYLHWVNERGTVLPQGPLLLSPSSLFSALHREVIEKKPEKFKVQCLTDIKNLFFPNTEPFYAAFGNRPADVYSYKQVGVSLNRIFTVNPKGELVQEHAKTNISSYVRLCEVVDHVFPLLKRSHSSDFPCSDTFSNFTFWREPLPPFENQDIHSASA
Chain of UniProt Q9GZY8 (Q9GZY8 whole entry, looked up): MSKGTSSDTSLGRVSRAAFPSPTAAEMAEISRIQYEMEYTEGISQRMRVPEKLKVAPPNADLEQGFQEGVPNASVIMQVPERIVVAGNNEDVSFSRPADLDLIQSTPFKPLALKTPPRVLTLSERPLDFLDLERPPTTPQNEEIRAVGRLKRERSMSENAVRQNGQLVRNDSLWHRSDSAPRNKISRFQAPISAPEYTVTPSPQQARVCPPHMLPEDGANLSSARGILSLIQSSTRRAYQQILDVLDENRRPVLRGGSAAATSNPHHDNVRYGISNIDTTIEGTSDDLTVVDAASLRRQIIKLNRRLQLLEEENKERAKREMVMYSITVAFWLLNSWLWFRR
Chain of UniProt P10620 (P10620 whole entry, looked up): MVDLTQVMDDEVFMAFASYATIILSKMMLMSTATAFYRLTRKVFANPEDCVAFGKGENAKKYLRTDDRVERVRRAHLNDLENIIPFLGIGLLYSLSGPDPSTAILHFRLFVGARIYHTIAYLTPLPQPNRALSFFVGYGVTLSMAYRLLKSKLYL

| Target | log2 fold change (lapatinib) | log2 fold change (pictilisib) | log2 fold change (crizotinib) | log2 fold change [1] | log2 fold change (duvelisib) | log2 fold change (gandotinib) | log2 fold change (tozasertib) | log2 fold change (doramapimod) | log2 fold change (bafetinib) | log2 fold change [2] |
| --- | --- | --- | --- | --- | --- | --- | --- | --- | --- | --- |
| KPNA4 (UniProt O00629) | 0.03 | 0.011 | -0.044 | -0.217 (active) | 0.012 | 0.089 | -0.018 | 0.02 | 0.049 | 0.155 |
| LLGL1 (UniProt Q15334) | -0.005 | -0.058 | -0.025 | 0.263 (active) | 0.096 | -0.011 | 0.054 | 0.006 | -0.104 | -0.019 |
| L3HYPDH (UniProt Q96EM0) | -0.019 | -0.032 | -0.028 | -0.045 | -0.014 | 0.018 | -0.002 | 0.036 | -0.018 | -0.048 |
| MPP1 (UniProt Q00013) | 0.006 | 0.016 | 0.001 | -0.006 | 0.012 | -0.008 | 0.017 | 0.006 | -0.015 | 0.001 |
| KIF4A (UniProt O95239) | 0.007 | -0.002 | -0.043 | 0.012 | -0.029 | -0.061 | 0.021 | 0 | -0.066 | -0.006 |
| MARCHF6 (UniProt O60337) | -0.039 | 0.09 | -0.118 | -0.073 | 0.103 | -0.028 | 0.004 | 0.003 | -0.105 | -0.005 |
| MLH1 (UniProt P40692) | -0.006 | 0.001 | -0.085 | -0.035 | 0.016 | -0.04 | -0.043 | 0.013 | -0.063 | 0.038 |
| MAP2K1 (UniProt Q02750) | -0.065 | -0.009 | 0.001 | 0.204 | -0.021 | -0.042 | 0.152 | -0.002 | -0.027 | -0.047 |
| LIG4 (UniProt P49917) | 0.028 | -0.245 | -0.035 | -0.064 | 0.022 | -0.07 | -0.034 | -0.037 | -0.167 | 0.073 |
| MFF isoform 2 (UniProt Q9GZY8) | 0.055 | 0.028 | 0 | -0.239 (active) | 0.022 | 0.106 | -0.031 | -0.035 | -0.031 | 0.24 |
| MRPL15 (UniProt Q9P015) | -0.021 | 0.036 | -0.045 | -0.421 (active) | -0.013 | 0.134 | 0 | 0.079 | -0.063 | 0.241 |
| MICU2 (UniProt Q8IYU8) | -0.057 | 0.036 | -0.043 | 0.026 | 0.015 | -0.264 (active) | 0.083 | 0.029 | -0.056 | 0.029 |
| MED17 (UniProt Q9NVC6) | 0.003 | 0.018 | -0.029 | -0.058 | -0.005 | -0.037 | -0.043 | 0.008 | -0.005 | 0.034 |
| MAD2L2 (UniProt Q9UI95) | -0.003 | 0.058 | -0.142 | -0.008 | -0.001 | -0.127 | 0.042 | 0.022 | -0.11 | 0.073 |
| MRPL46 (UniProt Q9H2W6) | 0.019 | 0.096 | -0.011 | 0.452 (active) | 0.033 | -0.09 | 0.008 | 0.024 | 0.034 | -0.073 |
| MAP2K4 isoform 2 (UniProt P45985) | -0.036 | -0.077 | -0.086 | 0.619 (active) | -0.012 | -0.031 | -0.087 | -0.032 | -0.05 | -0.059 |
| MAP2K7 isoform 4 (UniProt O14733) | 0.004 | 0.204 | -0.05 | 0.081 | -0.048 | -0.042 | -0.04 | 0.052 | -0.06 | 0.002 |
| KIF2A isoform 4 (UniProt O00139) | -0.004 | -0.006 | -0.004 | 0.026 | 0.022 | -0.066 | 0.01 | 0.055 | -0.006 | 0.037 |
| MLST8 (UniProt Q9BVC4) | -0.028 | -0.073 | 0.004 | -0.034 | -0.028 | -0.055 | 0.078 | 0.08 | -0.026 | 0.032 |
| MED14 (UniProt O60244) | -0.032 | -0.006 | -0.016 | -0.058 | -0.033 | -0.016 | 0.046 | -0.028 | -0.036 | 0.037 |
| LRCH3 (UniProt Q96II8) | -0.008 | -0.08 | -0.114 | -0.046 | -0.012 | 0.027 | 0.012 | 0.099 | -0.104 | 0.059 |
| MGST1 (UniProt P10620) | -0.047 | 0.018 | 0.003 | 0.22 (active) | 0.013 | -0.025 | -0.011 | -0.041 | -0.032 | -0.016 |
| KIF11 (UniProt P52732) | 0 | 0.021 | 0.001 | -0.03 | 0.017 | -0.042 | 0.006 | 0.014 | -0.014 | 0.063 |
| MACO1 (UniProt Q8N5G2) | 0.016 | 0.041 | 0.003 | -0.019 | 0.015 | -0.008 | 0.138 | -0.035 | -0.001 | -0.001 |
| KIF22 (UniProt Q14807) | -0.149 | -0.07 | -0.29 | -0.201 | -0.02 | 0.238 | -0.043 | -0.009 | -0.068 | 0.33 |
| MRPL10 isoform 2 (UniProt Q7Z7H8) | -0.02 | -0.041 | -0.104 | 0.152 | 0.034 | -0.037 | -0.01 | 0.104 | -0.059 | -0.012 |
| LPIN1 isoform 7 (UniProt Q14693) | -0.052 | -0.082 | -0.035 | -0.069 | -0.097 | -0.005 | 0.012 | 0.013 | -0.04 | 0.097 |
| LZTS1 (UniProt Q9Y250) | -0.136 | -0.222 | -0.821 | -0.233 | 0.308 | -0.137 | -0.1 | 0.177 | -0.268 | 0.083 |
| LETM1 (UniProt O95202) | -0.001 | 0.004 | -0.043 | 0.015 | -0.018 | 0.03 | 0.005 | -0.01 | -0.049 | -0.085 |
